Drawing on PubChem BioAssay AID602438 (Sanford-Burnham Center for Chemical Genomics, 2012), this text covers inhibition for 111 molecules.

Among all 360,000 compounds or so, about 3,100 (0.86%) were called active. Shown is part of a subset that was picked to be rich in actives. Values without a mark were called inactive.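 How the source made its calls: active means inhibition or corrected inhibition above about 18%, plus a signal ratio from 0.5 to 1.5 (limit read from the data, passing the limit was not always enough); inactive means the rest.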

The experiment deals with Neuropilin-1 (Homo sapiens) (UniProt O14786). Nature of the experiment: modulators of CendR peptide binding to NRP-1, primary screen, biochemical, fluorescence polarization, uHTS (AID 602438). Conditions: FAM-RPARPAR peptide binding to NRP-1, fluorescence polarization; at 25 µM; stronger effect = higher value. A general note: In fluorescence polarisation assays a small probe gives low polarisation when free and higher when bound to something large.
Sequence of Neuropilin-1 (Homo sapiens) (O14786 whole entry, looked up): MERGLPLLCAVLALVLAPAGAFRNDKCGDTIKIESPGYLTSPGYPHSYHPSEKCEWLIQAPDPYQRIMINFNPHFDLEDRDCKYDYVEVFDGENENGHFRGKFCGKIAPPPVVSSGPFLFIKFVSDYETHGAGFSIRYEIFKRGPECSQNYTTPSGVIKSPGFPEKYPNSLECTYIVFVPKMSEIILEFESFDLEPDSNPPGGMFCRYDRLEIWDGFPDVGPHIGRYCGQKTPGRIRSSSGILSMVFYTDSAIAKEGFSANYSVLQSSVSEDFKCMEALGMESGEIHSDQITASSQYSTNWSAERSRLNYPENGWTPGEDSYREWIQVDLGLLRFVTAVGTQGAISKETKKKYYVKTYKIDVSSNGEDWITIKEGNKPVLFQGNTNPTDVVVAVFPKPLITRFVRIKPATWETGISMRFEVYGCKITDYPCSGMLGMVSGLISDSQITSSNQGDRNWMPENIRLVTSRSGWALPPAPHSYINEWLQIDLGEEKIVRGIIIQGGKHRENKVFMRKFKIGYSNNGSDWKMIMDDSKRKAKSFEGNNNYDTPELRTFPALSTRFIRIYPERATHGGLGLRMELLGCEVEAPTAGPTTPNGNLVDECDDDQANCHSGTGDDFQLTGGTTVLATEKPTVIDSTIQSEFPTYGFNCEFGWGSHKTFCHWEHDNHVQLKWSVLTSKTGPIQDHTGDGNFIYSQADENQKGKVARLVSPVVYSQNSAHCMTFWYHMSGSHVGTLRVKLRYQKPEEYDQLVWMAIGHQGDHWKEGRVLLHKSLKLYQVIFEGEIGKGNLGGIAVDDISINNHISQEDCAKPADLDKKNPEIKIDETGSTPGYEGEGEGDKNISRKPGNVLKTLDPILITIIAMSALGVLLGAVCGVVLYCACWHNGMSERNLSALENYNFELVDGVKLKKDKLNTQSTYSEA
What is called inhibition is the change of the read-out against control, counted positive when it falls. For `CCc1nc2c(OCc3ccc(C(=O)OC)cc3)cccn2c1N(C)C(=O)C(C)C`, the inhibition is 13.8%. As to `CCOC(=O)CN1CC23C=CC(O2)C(C(=O)Nc2ccc(F)cc2)C3C1=O` (stereo unspecified), the inhibition is -3.4%. As to `COc1ccc(NC(=O)c2oc3ccc(S(=O)(=O)N4CCOCC4)cc3c2C)cc1`, the inhibition is 13.1%. In the case of `Cc1cc(OCCOc2cccc3cccnc23)c(C)cc1Cl`, the inhibition is -14.2%. As for `CC1CC(C)CN(S(=O)(=O)c2ccc(C(=O)NN3CCOCC3)cc2)C1` (stereo unspecified), the inhibition is -2.9%. Take `CCOC(=O)c1cc(NC(=O)c2ccc(Cl)cc2)c(=O)oc1-c1ccccc1`: the inhibition is 24.4% (active). For `Cc1nnc(SC(C)C(=O)Nc2ccc(S(=O)(=O)NC3CCCCC3)cc2)s1` (stereo unspecified), the inhibition was 25.4% (active). Consider `CCCCC(=O)N(C)c1c(CC)nc2c(OCc3ccc(S(C)(=O)=O)cc3)cccn12`, for which the inhibition was 1.6%. The result for `COC(=O)c1c(C)[nH]c(C(=O)NCCc2ccc(S(N)(=O)=O)cc2)c1C` reads -1.4%; that for `COc1cc(Br)c(-c2sc(Nc3ccccc3)n[n+]2-c2ccccc2)cc1OC`, 23.7% (active).

With `O=C(Nc1c2c(nn1-c1ccc(F)cc1)CS(=O)C2)C12CC3CC(CC(C3)C1)C2` (stereo unspecified), the inhibition was 5.1%. With `O=C(CSc1nccn1-c1cccc(F)c1)NC1CCCC1`, the inhibition is -2.9%. As for `CCc1nc2c(OCc3ccc(C(F)(F)F)cc3)cccn2c1N(C)C(=O)CC(C)C`, the inhibition was 22.7% (active). As for `O=C1c2ccccc2C(=O)C1c1ccccc1`, the figure is -13.9%; as for `CCOC(=O)C1(Cc2ccccc2C(F)(F)F)CCN(C(=O)c2cc(C)n(C)n2)CC1`, -5.9%; as for `COc1ccc(-c2ccc3nnc(SCC(=O)Nc4ccc(NC(C)=O)cc4)n3n2)cc1`, -19%. In the case of `CC[C@@]1(C(=O)OC)N[C@H](CN(C)C(C)=O)[C@@H]2C(=O)N(C)C(=O)[C@@H]21`, the inhibition was -0.8%.

On to `CC1(C(=O)NS(=O)(=O)c2ccccc2Cl)CCN1C(=O)c1cccc(F)c1` (stereo unspecified), for which the inhibition is 6.5%. Consider `CC1CCCC(N2CCN(C(=O)c3ccc(F)cc3)CC2)C1` (stereo unspecified), for which the inhibition is 1.1%. Consider `Nc1c(C(=O)c2cccs2)sc2nsc(SCCN3CCCCC3)c12`, for which the inhibition was 131%. Take `CCOc1ccc(-n2c(SC(C)C(=O)OC)nc3c(c2=O)SCC3)cc1` (stereo unspecified): the inhibition was -5.4%. As for `CCOc1c2ccc(C(=O)NC3CCCc4ccccc43)cc2nn1CC` (stereo unspecified), the figure is 22.9% (active). `CCC(NC(=O)c1cc(COc2ccc(F)c(F)c2)on1)c1ccncc1` (stereo unspecified): the inhibition was 1.4%.

On to `COCC(=O)Nc1cc(C(=O)OC)cc(C(=O)OC)c1`, for which the inhibition was 5.2%. For the molecule `Cc1sc(NC(=O)C2C3CCC(O3)C2C(=O)O)c(C(=O)OC(C)C)c1-c1ccc(Cl)cc1` (stereo unspecified), the inhibition was 21% (active). Take `O=C(c1cccc(F)c1)N1CCN(c2ccc([N+](=O)[O-])c(N3CCCCC3)c2)CC1`: the inhibition is 44.3% (active). Turning to `COC(C[C@@H](O)C[C@H](O)[C@H](C)OCc1ccccc1)OC`, the inhibition is -8.8%.

Take `O=C(NC12CC3CC(CC(C3)C1)C2)N1CCCC(CO)C1` (stereo unspecified): the inhibition is -1.5%.

As to `COc1ccc([N+](=O)[O-])cc1N(CC(O)Cn1nnc2ccccc21)S(=O)(=O)c1ccc(C)cc1` (stereo unspecified), the inhibition was 7%. Consider `Cc1cc(C)cc(N(CCC#N)C(=O)CN2C(=O)NC3(CCCC3)C2=O)c1`, for which the inhibition was -5.9%. As to `Cc1ccc(-c2nc(CS(=O)CC(=O)N3CCN(c4ncccn4)CC3)c(C)o2)cc1` (stereo unspecified), the inhibition was -11.2%.

With `COc1ccc(CNC(=O)[C@H](Cc2c[nH]c3ccccc23)NC(C)=O)cc1OC`, the inhibition is -6.3%.

On to `CC(CC(=O)C1C(C)C=CCC1(C)C)NNC(N)=O` (stereo unspecified), for which the inhibition was 12.3%.

Consider `O=C(Cn1cc(C(F)(F)F)ccc1=O)Nc1ccc2c(c1)OCCO2`, for which the inhibition is -9.1%. On to `CC(OC(=O)c1cccc(S(=O)(=O)N2CCOCC2)c1)C(=O)NCC1CCCCC1` (stereo unspecified), for which the inhibition is 8.2%. For `O=C1NC[C@@H](c2ccccc2)OC(=O)[C@H](Cc2ccc(F)cc2)CC/C=C/C[C@H]1CC(=O)N(CCO)Cc1ccccc1`, the inhibition is 23.4% (active). Take `Nc1nc2c(Br)ccc(Br)c2cc1C(=O)NCCc1ccccc1`: the inhibition was 6.1%. Turning to `CN(C)S(=O)(=O)Oc1ccccc1C(=O)Nc1ccccc1Cl`, the inhibition is 50.6% (active). `Cc1nnc(CN(C)Cc2cn[nH]c2-c2ccc(-c3ccccc3)cc2)o1`: the inhibition was -2.9%. With `O=C(Cc1ccccc1Cl)N1CCN(c2ccccn2)CC1`, the inhibition was -9.5%.

As for `COc1ccc(CC(=O)OC(C)C(=O)Nc2ccc(S(N)(=O)=O)cc2)cc1` (stereo unspecified), the inhibition was -4.6%. As for `CCOC(=O)c1cccnc1NC(=O)c1ccncc1`, the figure is -9.5%; as for `Cc1ccc(CC2CC(=O)N(c3cc(C)ccc3C)C2=O)cc1` (stereo unspecified), 50% (active).

Turning to `CC1(C)C/C(=C(/C#N)C(N)=O)CCO1`, the inhibition was 51% (active).

Consider `CCOC(=O)c1c(/N=C/C2C(=O)CC(C)(C)CC2=O)sc(C)c1C`, for which the inhibition was -41.2%. As for `O=C(CCl)NNc1cccc(Cl)n1`, the figure is 5.6%. As for `O=[N+]([O-])c1cc2ccccc2nc1-c1ccccc1`, the figure is 20.7% (active).

Take `C=C(C)C1CC=C(C)/C(=N/NC(=O)CCCNc2cccc(C)c2)C1` (stereo unspecified): the inhibition is 1.4%. Turning to `Cc1cc(C)c(CN2CCN(C(=O)Cn3ccc(NC(=O)OCc4ccccc4)nc3=O)CC2)c(C)c1`, the inhibition was 3.3%. As for `O=c1cc(Cl)c2ccccc2n1-c1ccccc1`, the figure is 0%; as for `CC(OC(=O)c1cccnc1Cl)C(=O)NC1CCCCC1` (stereo unspecified), 0.1%; as for `Cc1nonc1NC(=O)c1oc2ccccc2c1C`, 7.8%. For the molecule `O=C(NCCCCO)C(F)(F)C(F)(F)C(F)(F)C(=O)NCCCCO`, the inhibition was 11.3%. The result for `Cc1cccc(C)c1NC(=O)CS(=O)CC(=O)N1CCN(c2ccccc2)CC1` (stereo unspecified) reads 16%; that for `Cn1c(NN)nc2sc3c(c2c1=O)CCC3`, 17.4% (active); that for `CCCNC(=O)c1cc2c(c(-c3cccc(-c4ccc(C#N)cc4)c3)n1)[C@@H](CCO)N(C(=O)CC)C2`, 8.8%. As for `O=C(O)CCCN1C(=O)C2C3c4ccccc4C(c4ccccc43)[C@@H]2C1=O` (stereo partly specified), the inhibition is -2%. As to `O=C(N/N=C/c1ccc(Br)o1)c1cncc(Br)c1`, the inhibition was 2.7%. On to `Cc1ccccc1-c1nnc(SCC(=O)NCc2ccc3c(c2)OCO3)n1C`, for which the inhibition is 38.3% (active). With `CCCC(C(=O)n1nc(C)cc1C)C(NS(=O)(=O)c1ccc(C)cc1)c1ccccc1` (stereo unspecified), the inhibition is -0.9%.

On to `COc1cccc(C2=CC(=O)C[C@H](c3ccc(OC)c(OC)c3)C2)c1`, for which the inhibition is -4.1%. With `COc1cc2c(cc1O)C(SC)=NC(C)(C)C2`, the inhibition is 9%. The result for `COC(=O)Cc1nc2c(N)nc(N)nc2[nH]c1=O` reads 26.3% (active); that for `O=c1[nH]c2ccccc2n1C1CCN(CCOc2ccccc2)CC1`, -8%; that for `COc1cc2c(cc1OC)C(C(C)C)=NC(C)(C)C2`, -1.6%. Consider `COc1nc(OC)nc(N(C)CCO)n1`, for which the inhibition was 14.8%.

With `CCOC(=O)N1CCN(CC(=O)Nc2ccc(F)cc2)CC1`, the inhibition is -14.8%. Regarding `CC1(C)CN(c2ccc(-c3ccnc4ncnn34)cc2)C1=O`, the inhibition was 9.3%. For the molecule `CCOC(=O)C1CCN(C(=O)c2ccccc2N(C)S(=O)(=O)c2ccccc2)CC1`, the inhibition is 7.6%.

Regarding `CC1C(C)N(C(=O)CCl)c2ccccc2N1C(=O)CCl` (stereo unspecified), the inhibition was 27.7% (active).

Consider `COc1ccc(COC(=O)c2ccc(Cl)c(S(=O)(=O)N3CCOCC3)c2)cc1F`, for which the inhibition was -7.6%. For the molecule `Cc1cc(N2C(=O)c3ccc(C(=O)NCc4ccccc4)cc3C2=O)no1`, the inhibition is -12.4%. As for `O=C(CSc1nnc(-c2cccs2)n1Cc1ccco1)c1ccc2c(c1)OCO2`, the inhibition was 37.5% (active). The result for `COc1ccc(NC(=O)C2C3CCC(O3)C2C(=O)O)cc1OC` (stereo unspecified) reads 4.9%. Consider `Cc1n[nH]c(=O)n1-c1ccc(Oc2ccccc2)cc1`, for which the inhibition was 20%. `CC(=O)Nn1cc2c(=O)n(C)c(=O)n(C)c2c1`: the inhibition was -0.7%. As for `COC(=O)c1c(CCl)noc1C(=O)NC(C)C`, the figure is 28.8% (active); as for `CCc1[nH]nc(C(=O)N2CCCC(CNS(=O)(=O)c3cccs3)C2)c1C` (stereo unspecified), 3.8%; as for `Cc1ccc(S(=O)(=O)N2CCN(S(=O)(=O)N3CCOCC3)CC2)cc1`, 0%. As for `O=C(CN(C(=O)c1csnn1)c1ccc(Br)cc1)NC1CCCC1`, the inhibition is 3.2%. Regarding `CC1(C)NC(=O)N(CC(=O)N2CCN(S(=O)(=O)c3ccccc3F)CC2)C1=O`, the inhibition was -17.9%. Consider `COC(C[C@@H](O)C[C@@H](O)[C@H](C)OCc1ccccc1)OC`, for which the inhibition was 17.1%. As for `CCN(CC(=O)Nc1c(F)cccc1F)C(=O)c1ccc(-c2ccc(C(C)=O)cc2)o1`, the inhibition is 45.1% (active).

For the molecule `O=C(OCc1ccc([N+](=O)[O-])cc1)C1CC(=O)N(Cc2ccccc2Cl)C1` (stereo unspecified), the inhibition was -11.4%. As for `COc1ccc(N2CCN(C(=O)[C@@H](NC(=O)c3cc(OC)cc(OC)c3)C(C)C)CC2)cc1`, the inhibition was 4%. For `Cc1ccc(CNS(=O)(=O)c2ccc3c(c2)N(C)CCO3)cc1`, the inhibition is -8.8%. Turning to `COc1ccccc1CNC(=O)C1Cc2ccccc2C(=O)O1` (stereo unspecified), the inhibition was -8.4%. In the case of `COc1ccc(C(=O)COC(=O)c2ccc([N+](=O)[O-])s2)cc1OC`, the inhibition is 24.3% (active). On to `C=CCOc1cccc(CNn2cn[nH]c2=S)c1`, for which the inhibition was -0.4%. For `CC1CCCCN1CCCNC(=O)Cn1ncc2c([nH]c3ccccc32)c1=O` (stereo unspecified), the inhibition was 6.7%. Turning to `Cc1cc(=O)[nH]c(SCc2ccc(Cl)cc2)n1`, the inhibition was 21.5%. Turning to `N#Cc1cccc(CSc2ncnc(N)n2)c1`, the inhibition is 12.4%. Consider `O=[N+]([O-])c1ccc(CN2CC(N3CCC(c4ccccc4)CC3)CS2(=O)=O)cc1` (stereo unspecified), for which the inhibition was 11.5%. As for `CCOC(=O)C1(O)CC(C)=NN1C(=O)c1cccc(Br)c1` (stereo unspecified), the inhibition was 26.7% (active). Consider `CSCC[C@H](NC(=O)CCCn1nnc2ccccc2c1=O)C(=O)O`, for which the inhibition is -1.8%.

As to `COc1cccc(-c2cc3nc(NCc4ccccc4OC)n(C)c(=O)c3s2)c1`, the inhibition is 9.9%. `COC(=O)C1CCN(C(=O)c2ccc3oc(Cc4ccc(Cl)cc4)nc3c2)CC1`: the inhibition was 8.2%. As for `Cc1cc(N=CC2=C(O)CCCC2=O)no1`, the figure is 10.1%.

On to `O=C(NC1CCCC1)C(NS(=O)(=O)c1ccc(Br)s1)c1ccccc1` (stereo unspecified), for which the inhibition was -3%. On to `Nc1nc(SCc2ccc([N+](=O)[O-])cc2)c2ncn(C3OC(CO)C(O)C3O)c2n1` (stereo unspecified), for which the inhibition was -20.4%. For `COC(C[C@@H](O)[C@H](C)[C@H](O)COCc1ccccc1)OC`, the inhibition was 18.6% (active). As for `CCC(C)(C)NC(=O)c1cc([N+](=O)[O-])ccc1N1CCCCC1`, the figure is 8.9%. On to `O=C(O)C1CCCN1C1=NS(=O)(=O)c2ccccc21` (stereo unspecified), for which the inhibition is 9.6%. With `CN(C)c1ccc2c(=O)[nH][nH]c(=O)c2c1`, the inhibition is 11.3%. On to `CN(C)CCCNC(=O)c1cc(C(=O)Cc2ccc(Cl)cc2)c[nH]1`, for which the inhibition is 3.7%. Take `CO[C@@H]1CN(C)C(=O)c2cc(NC(=O)Nc3cc(F)ccc3F)ccc2OC[C@H](C)N(C(=O)c2ccccn2)C[C@@H]1C`: the inhibition was 2.7%. As to `CN1CCCc2cc(C#N)c(=O)[nH]c21`, the inhibition was 4.8%. With `COc1ccc(S(=O)(=O)c2c[nH]c(=S)[nH]c2=O)cc1Cl`, the inhibition was -6%. In the case of `Cc1ccc(C)c(N(CC(=O)NCc2ccco2)C(=O)CCC(=O)Nc2ccccn2)c1`, the inhibition was -4.5%.

`Cc1cc(C)c(S(=O)(=O)N2CCCC2CNC(=O)c2ccc3c(c2)OCO3)c(C)c1` (stereo unspecified): the inhibition was -6.7%. On to `O=C(CNCc1ccco1)Nc1cc(S(=O)(=O)N2CCOCC2)ccc1N1CCCC1`, for which the inhibition is 7.8%.
